Among all 24,000 compounds or so, about 70 (0.3%) were called active. Rule as the data show it: active = inhibition above about 30%; inconclusive = no clear call, values can overlap the other calls; inactive = below that. For the sample, actives were picked, then their nearest neighbours and some compounds at random.

The target of this assay is N-formyl peptide receptor 2 (Homo sapiens) (UniProt P25090). In words: small molecules displacing FPRL1 fluorescent ligand – cell-based, FPR counter-screen, flow cytometry, primary screen (AID 441).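 Also: 0% = buffer alone and 100% = receptor blocker peptide.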 To be noted: FPRL1-expressing cells, fluorescent ligand binding inhibition, hits give high values, concentration not given here. (In general: Counterscreens check selectivity or assay interference.)
Sequence of N-formyl peptide receptor 2 (Homo sapiens) (P25090 whole entry, looked up): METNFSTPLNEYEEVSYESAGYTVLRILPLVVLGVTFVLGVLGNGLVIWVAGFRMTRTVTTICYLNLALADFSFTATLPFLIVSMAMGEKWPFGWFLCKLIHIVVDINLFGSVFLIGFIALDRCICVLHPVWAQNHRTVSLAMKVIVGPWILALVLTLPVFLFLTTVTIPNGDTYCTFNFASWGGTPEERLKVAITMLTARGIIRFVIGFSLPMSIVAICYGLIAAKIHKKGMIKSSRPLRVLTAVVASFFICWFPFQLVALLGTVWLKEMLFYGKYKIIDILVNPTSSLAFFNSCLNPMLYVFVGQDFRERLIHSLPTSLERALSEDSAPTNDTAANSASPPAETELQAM
On to `CCN(CC)C(=O)CCC(=O)Nc1ccc(C(=O)OC)cc1`, for which the inhibition – broadly, the relative decrease from the control value, in per cent – is 4.2% (inactive).
In the case of `C/C(N)=C(\C#N)C(=O)NCCc1ccccn1` it was -4.6% (inactive); in that of `Cc1nnc(SCCCn2c(N3CCCCC3)nc3c2c(=O)[nH]c(=O)n3C)s1`, 0.8% (inactive).
In the case of `COc1cccc(CN2C(=O)CCC2(C)C(=O)NC2CCCCCC2)c1` (centres undefined) it was 7.7% (inactive).
Take `COc1ccc(/C(O)=C2\C(=O)C(=O)N(Cc3ccco3)C2c2ccc(OC)cc2OC)cc1` (centres undefined): the inhibition is 26.8% (inactive).
In the case of `CCN1CCN(Cc2c(O)ccc3c(=O)c(-c4ccc(OC)c(OC)c4)c(C(F)(F)F)oc23)CC1` it was -3.1% (inactive).
In the case of `Cc1ccc(S(=O)(=O)n2nc(OC(=O)C(C)(C)C)cc2N)cc1` it was -2.2% (inactive).
Consider `Cc1cccc(N2CCN(C(=O)c3cc4c(=O)[nH]c5ccccc5c4n3C)CC2)c1C`, for which the inhibition is -5% (inactive).
The value for `O=C1CC(c2ccccc2)CC(O)=C1C=NCCN1CCOCC1` (centres undefined) was 1.2% (inactive); that for `CC1Cc2cc(/C(O)=C3\C(=O)C(=O)N(CCN4CCOCC4)C3c3ccccc3F)ccc2O1` (centres undefined) was 30.8% (active); that for `O=C(NCc1ccco1)C1CCCN(S(=O)(=O)c2cnc[nH]2)C1` (centres undefined) was 0.2% (inactive).
The value for `CCOC(=O)CNC(=O)CN1C(=O)CCSc2ccccc21` was -6.4% (inactive); that for `CC1(C)Oc2ccc3ccc(=O)oc3c2/C(=C/NCCO)C1=O` was -5.7% (inactive).
For `COc1ccc(NS(=O)(=O)c2ccc(NC(C)=O)cc2)cc1OC`, the inhibition was 6% (inactive).
Regarding `COc1ccc(S(=O)(=O)NC2(C(F)(F)F)N=C3SCCN3C2=O)cc1` (centres undefined), the inhibition was 0.8% (inactive).
Consider `CCOc1cccc(-c2nnc3sc(COc4ccc(OC)cc4)nn23)c1`, for which the inhibition was -1% (inactive).
The value for `CCCCOc1ccc(C(=O)NCc2ccco2)cc1` was -9.3% (inactive).
In the case of `Cc1cc(NC(=O)c2cc(-c3cccs3)on2)nn1Cc1ccc(Cl)cc1` it was 2% (inactive).
Turning to `COc1ccc(OC)c(NC(=O)CC(Cc2ccccc2OC)C(=O)O)c1` (centres undefined), the inhibition is 9.6% (inactive).
The value for `COc1ccc(Cc2nnc(NC(=O)Cc3cccs3)s2)cc1` was -1.5% (inactive); that for `COC(=O)C1=C(C)Nc2ncnn2C1c1ccco1` (centres undefined) was 0.6% (inactive); that for `CCOc1ccc2c(=O)c(-c3ccc4c(c3)OCCCO4)c(C)oc2c1` was -9.1% (inactive).
In the case of `CC(=O)NC1CC2CCCC(C1)N2CC(=O)Nc1ccccc1` (centres undefined), the inhibition is 2.2% (inactive).
The value for `CCn1cc(C(=O)NC2CCCCCC2)c(=O)c2cc(S(=O)(=O)N3CCCCC3)ccc21` was -5.2% (inactive).
Consider `CCOC(=O)c1cn(CC(=O)Nc2ccc(C(C)C)cc2)nn1`, for which the inhibition is 1.8% (inactive).
In the case of `CCCN(CCC)CCNC(=O)c1cc2c(C)nc3ccccc3c2o1` it was 4.8% (inactive).
The value for `CCCCOC(=O)Nc1nccs1` was -2.9% (inactive).
In the case of `CCOC(=O)Nc1ccccc1N1C(=O)c2ccccc2C1=O` it was -0.1% (inactive); in that of `CCOC(=O)C1CCCN(Cc2nc(N)nc(Nc3ccc(C)cc3)n2)C1` (centres undefined), -0.4% (inactive); in that of `O=C1C(=O)N(CCN2CCOCC2)C(c2ccccn2)/C1=C(/O)c1ccc(Cl)cc1` (centres undefined), -6.2% (inactive).
As for `CCOC(=O)N1CCC(Nc2c(NCCN3CCN(c4cccc(Cl)c4)CC3)c(=O)c2=O)CC1`, the inhibition was 8% (inactive).
For the molecule `CC(C)C[C@H](NC(=O)Nc1cccc(C(F)(F)F)c1)C(=O)O`, the inhibition was 2.8% (inactive).
The value for `O=C(NCc1ccco1)c1cccn2c(=O)c3cc(Br)ccc3nc12` was -9.9% (inactive); that for `O=C1CCc2cc(S(=O)(=O)N3CCC(C(=O)NCc4ccccc4Cl)CC3)ccc2N1` was -0.3% (inactive).
With `Cc1cc(C)cc(N(CC(=O)NCC2CCCO2)S(=O)(=O)c2c(C)noc2C)c1` (centres undefined), the inhibition is 3.6% (inactive).
The value for `Cc1nc2ccc(S(=O)(=O)NCC(=O)O)cc2s1` was 6.9% (inactive); that for `CCOC(=O)C1CCN(C(=O)Cc2c(C(=O)O)[nH]c3ccccc23)CC1` was 0.3% (inactive); that for `c1cc(-c2nn[nH]n2)ccc1CN1CCCCC1` was -4.3% (inactive).
The value for `CCOc1ccc(C2C(C(=O)NC)=C(C)Nc3nc4ccccc4n32)cc1OC` (centres undefined) was -2.9% (inactive).
Take `CC(=O)N(CC1CCCO1)C1(C(=O)NC2CCCC2)CCCCC1` (centres undefined): the inhibition was 4% (inactive).
The value for `COc1ccc(CC(=O)Nc2ccc(-c3nnc(-c4ccc(C)cc4)o3)cc2)cc1` was 51.1% (active); that for `CCOC(=O)N1CCN(C(=O)c2ccc3nc4cc(Cl)ccc4c(=O)n3c2)CC1` was -10% (inactive); that for `Cn1c(=O)cc(SCC(=O)N2CCN(C(=O)c3ccco3)CC2)c2ccccc21` was -1.6% (inactive).
With `O=C(Nc1ccccc1)N(Cc1cccnc1)Cc1ccco1`, the inhibition is 3.6% (inactive).
Regarding `COc1ccccc1CNC(=O)Cn1cc2c(n1)CCCC2`, the inhibition is -1.9% (inactive).
The value for `CC1CCC(NS(=O)(=O)c2ccc3c(c2)n(C)c(=O)c(=O)n3C)CC1` (centres undefined) was -4.7% (inactive); that for `O=C(O)C1CCCCC1C(=O)Nc1ccc(Cl)cc1` (centres undefined) was -0.4% (inactive).
The value for `Cc1cccc(N2C(=O)SC(N(CC(=O)O)c3cccc(C)c3)C2=O)c1` (centres undefined) was 0.6% (inactive); that for `Cn1c(CNC(=O)C(C)(C)C)nc2ccccc21` was -0.3% (inactive); that for `O=C(Cn1cnc2c(nnn2Cc2ccc(F)cc2)c1=O)NCc1ccc2c(c1)OCO2` was -2.3% (inactive).
Regarding `CCOC(=O)c1[nH]c2c(c1C)C(=O)CC(c1ccc(N(C)C)cc1)C2` (centres undefined), the inhibition is -0.6% (inactive).
In the case of `COc1ccc(CCNC(=O)c2cc(-c3ccc4c(c3)OCO4)on2)cc1OC` it was -0.8% (inactive).
The value for `CCn1ncc(Br)c1C(=O)Nc1cc(C)ccc1F` was -0.1% (inactive); that for `Cc1cc(N2C(=O)C(=O)/C(=C(/O)c3ccc(Cl)cc3)C2c2cccc(Br)c2)no1` (centres undefined) was -2.5% (inactive); that for `O=c1c2ccccc2[nH]c(=S)n1CCN1CCC(=C(c2ccc(F)cc2)c2ccc(F)cc2)CC1` was -11% (inactive).
The value for `COCCCN(C(=O)Cn1ncc2c(=O)oc3ccc(C)cc3c21)C(C)c1ccncc1` (centres undefined) was -4.1% (inactive).
For `Cc1cccc(NC(=O)CSc2nnc(NC(=O)CN3CCOCC3)s2)c1`, the inhibition was 8.7% (inactive).
Consider `CCCS(=O)(=O)N1CCC(C(=O)NCCCN(C)Cc2ccccc2)CC1`, for which the inhibition is -2.9% (inactive).
On to `CCOC(=O)c1cccc(NC(=O)CN(c2ccc(C)cc2)S(=O)(=O)c2c(C)noc2C)c1`, for which the inhibition is -3% (inactive).
As to `COC(=O)[C@H](C(C)C)n1c(C)c(C(C)=O)c(C(C)=O)c1C`, the inhibition was 31.1% (active).
In the case of `CCn1c(SCC(=O)Nc2ccccc2F)nc2c(c1=O)SC(C)C2` (centres undefined) it was 4.3% (inactive); in that of `CCOC(=O)c1ccn(-c2nc(-c3ccco3)cc(C(F)(F)F)n2)n1`, 2.5% (inactive); in that of `Cn1c(=O)[nH]c(=O)c2c1nc(CN(Cc1ccccc1)Cc1ccccc1)n2CCN1CCOCC1`, -0.1% (inactive).
As to `COc1ccc(C2/C(=C(/O)c3ccccc3)C(=O)C(=O)N2c2ncccn2)cc1OC` (centres undefined), the inhibition was -2.7% (inactive).
In the case of `Cc1ccc(Nc2cc(=O)n(C3CCCCC3)c(=O)[nH]2)cc1C` it was -0.5% (inactive); in that of `CC(C)Nc1nc(N(c2ccccc2)c2ccccc2)nc(-n2ccnc2)n1`, -7.8% (inactive); in that of `CC1C=CCC2C(=O)N(c3cccc(C(=O)N4CCCCCC4)c3)C(=O)C12` (centres undefined), -6.5% (inactive).
Regarding `CC(=O)c1c(C)[nH]c(C(=O)NCCCN2CCCC2)c1C`, the inhibition was 2.2% (inactive).
The value for `CCOC(=O)c1oc2ccccc2c1NC(=O)c1cccs1` was -9.1% (inactive).
With `Cc1ccc2cc3cc(C(=O)N4CCCCCC4)oc3nc2c1`, the inhibition was 3.2% (inactive).
In the case of `CCCn1cc(SCC(N)=O)c2ccccc21` it was 0.9% (inactive).
For the molecule `CC1=Nn2c(nnc2-c2ccccc2)SC1`, the inhibition was 4.7% (inactive).
On to `C[N+](C)(C)CCOP(=O)([O-])OC[C@H](O)CO`, for which the inhibition is 5.6% (inactive).
In the case of `CCOc1ccccc1NC(=O)C1CCN(S(=O)(=O)c2c(C)nn(C)c2C)CC1` it was -6.7% (inactive).
In the case of `CCOC(=O)c1nc(-c2ccc3c(c2)OCO3)[nH]c1C`, the inhibition was -7.4% (inactive).
In the case of `O=C(Nc1cccnc1)c1ccc2c(c1)OCO2` it was -0.1% (inactive); in that of `Cc1cc(C)c(C#N)c(SCc2[nH]nc3c2C(c2ccccc2)C(C#N)=C(N)O3)n1` (centres undefined), -9.6% (inactive); in that of `COCCN1C(=O)c2oc3c(C)cc(C)cc3c(=O)c2C1c1cccc(O)c1` (centres undefined), -10.9% (inactive).
The value for `CCOc1ccccc1C1CC(c2ccccc2)Nc2nc(N)nn21` (centres undefined) was 0.2% (inactive).
In the case of `COc1ccc(C(=O)Nc2nncs2)c(OC)c1` it was 0% (inactive); in that of `COc1ccc(-c2noc(-c3cccc(OC)c3OC)n2)cc1OC`, -2.6% (inactive); in that of `Cc1cc(C)c2c(n1)nn1c(N3CCN(c4cccc(Cl)c4)CC3)cc(C)nc21`, 1.1% (inactive).
For `O=C(CCN1C(=O)c2ccccc2C1=O)NCCN1CCOCC1`, the inhibition was 3.1% (inactive).
In the case of `Cc1cc(Nc2ccccc2)n(CCC#N)n1` it was 9.1% (inactive); in that of `CN(C)S(=O)(=O)c1ccc(Oc2ccc(S(=O)(=O)N(C)C)cc2)cc1`, 0.3% (inactive).
The value for `Brc1cnc(N2CCCC2)nc1N1CCCCC1` was 0.1% (inactive); that for `CCOC(=O)c1cnc(-n2nc(C)cc2C)nc1Nc1cccc(C(C)=O)c1` was 9% (inactive).
The value for `COCCCNC(=O)c1ccc2c(c1)ncn2-c1ccccc1OC` was 0.4% (inactive); that for `COc1cccc(-c2nc3n(n2)C(c2ccccc2Cl)C(C(N)=O)=C(C)N3)c1` (centres undefined) was -2.8% (inactive); that for `CCN1CCN(c2ncnc3c2oc2nc(C)c4c(c23)CC(C)(C)OC4)CC1` was 1.2% (inactive).
Regarding `Cc1c(C(=O)Nc2ccccc2Cl)oc2ccc(S(=O)(=O)N3CCC4(CC3)OCCO4)cc12`, the inhibition was -12.5% (inactive).
Take `CCOc1ccc(C(CC(=O)O)NC(=O)COc2ccccc2)cc1` (centres undefined): the inhibition is 0.6% (inactive).
The value for `Clc1ccc(Cc2nn3c(-c4ccncc4)nnc3s2)cc1` was 54.5% (active); that for `O=C(O)Cc1ccc(NC(=O)C2CCCCC2C(=O)O)cc1` (centres undefined) was -3.1% (inactive).

The record behind these values is PubChem BioAssay AID441 (NMMLSC, 2006).
